Data published in PubChem BioAssay AID431 (Sanford-Burnham Center for Chemical Genomics, 2006).
The whole screen tested about 63,000 compounds, of which about 1,100 (1.7%) were called active. The entries come from a sample that favours actives as a whole. Entries with a potency or affinity are not part of this list. Unmarked numbers belong to inactive results.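 The calls were made as follows: active = compounds whose percent cytotoxicity in the single-dose primary screen, scaled between solvent and toxic-drug controls, exceeds 50; inactive = the rest.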

Test: cytotoxicity in KRAS-transformed pancreatic duct cells, primary screen, cell-based, fluorescence, HTS (AID 431);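 also: 0% = DMSO solvent wells and 100% = doxorubicin-treated wells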
Settings: HPDE-C7K KRASV12 cells, Alamar Blue viability, 48 h; at 10 µM; active compounds read high

Row | SMILES | cytotoxicity
1 | O=c1[nH]nc2c3ccccc3cnn12 | -22%
2 | COC(=O)c1cc2ccsc2n1Cc1nc(-c2ccc(OC)cc2)oc1C | 11.1%
3 | C=CCSC1=N/C(=C\c2ccc3c(c2)OCO3)C(=O)S1 | 52.9% (active)
4 | Cc1cccc(S(=O)(=O)C(C#N)c2nc3ccccc3nc2N2CC(C)OC(C)C2)c1 (stereo unspecified) | 7.7%
5 | CCOC(=O)CSC1=C(C#N)C(c2sccc2C)CC(=O)N1 (stereo unspecified) | 52% (active)
6 | COc1c(Br)cc(Br)cc1/C=N/n1c(C)nnc1C | 11.1%
7 | OCCSc1nc(-c2cccnc2)nc2ccccc12 | 2.2%
8 | COc1cccc(-c2nnc(NC(=O)c3cccc(F)c3)o2)c1 | 44.6%
9 | Cc1cc(C2=CC(C)(c3cc(C)oc3C)Nc3nc(C(F)(F)F)nn32)c(C)o1 (stereo unspecified) | 56.2% (active)
10 | C=CCn1c(SCC(=O)Nc2cc(C)ccc2C)nnc1-c1cnccn1 | -12.5%
11 | COc1ccc(C(=O)c2ccc(N(C)C)cc2)c(OC)c1 | 56.3% (active)
12 | Cc1ccc(Nc2nc(N)nc(CN3CCN(C)CC3)n2)cc1C | -27.5%
13 | COc1cccc(C2=CC(c3cc(OC)ccc3OC)n3nnnc3N2)c1 (stereo unspecified) | 65.1% (active)
14 | CCn1c2ccccc2c2nnc(SCCCn3c(=O)[nH]c4ccccc43)nc21 | 2.7%
15 | COc1cc2ccccc2cc1C(=O)Nc1ccc(N2CCN(C)CC2)cc1 | 65.5% (active)
16 | CSc1ccc(-c2nnn(Cc3ccccn3)n2)cc1 | -1.2%
17 | C=CC(=C)CC(NC)c1ccccc1 (stereo unspecified) | 8.2%
18 | CC(=O)Nc1ccc(-c2cn3ccsc3n2)cc1 | 6.9%
19 | Nc1c(C(=O)NCCN2CCOCC2)c2nc3ccccc3nc2n1-c1ccccc1 | -0.8%
20 | Cc1[nH]nc(-c2ccc(O)cc2O)c1-c1ccc(Cl)cc1 | 53.9% (active)
21 | COc1ccc(Br)cc1-c1nc(C)c(C(C)=O)n1O | 9.6%
22 | Cc1onc(-c2c(F)cccc2Cl)c1C(=O)NCCc1ccc(S(N)(=O)=O)cc1 | -7.2%
23 | CCSc1nc2c(c(=O)[nH]c(=O)n2C)n1CC(O)COc1ccccc1C (stereo unspecified) | -11.9%
24 | Cc1ccc(-n2c(=O)c(C#N)cc3c(=O)n4ccccc4nc32)cc1 | 69.7% (active)
25 | COc1cccc(CNC(=O)C2CCN(C(=O)N(C)C)CC2)c1 | -6.1%
26 | CCOc1cccc(C(=O)Nc2cccc(-c3nnc(-c4ccccc4)o3)c2)c1 | -9.8%

Row | SMILES | cytotoxicity
27 | COc1ccc(-n2nnnc2-c2cccnc2)cc1 | 0.7%
28 | Cc1n[nH]c(=O)nc1NCc1ccccc1 | -17%
29 | CCn1cc(C(=O)N=c2sc3ccccc3n2C)c(=O)c2ccc(C)nc21 | -2%
30 | CC(c1ccco1)N(C(=O)C12CC3CC(CC(C3)C1)C2)c1ccccn1 (stereo unspecified) | -19.3%
31 | O=C(O)Cc1nc2nc3c(c(=O)n2[nH]1)CCCC3 | 2%
32 | COc1cccc(C2=CC(c3ccc(N(C)C)cc3)n3nnnc3N2)c1 (stereo unspecified) | -3.6%
33 | CCCCCOc1ccc(C(=O)NC(C(=O)O)C(C)C)cc1 (stereo unspecified) | 6.5%
34 | Cc1cc(C#N)c(C)n1-c1cc(C(F)(F)F)ccc1N1CCOCC1 | -11.9%
35 | CCOC(=O)c1c(C)n(C)c2ccc(O)c(CN3CCN(C)CC3)c12 | 4.9%
36 | Cc1csc2nc3ccccc3c(=O)n12 | 2.6%
37 | COC(=O)c1sc(NC(=O)COc2ccccc2OC)nc1C | -10.6%
38 | Cn1cc(S(=O)(=O)CC(=O)N2CCc3ccccc32)c2ccccc21 | 26.9%
39 | CCO/C=N/c1c(C#N)c(CC#N)nn1-c1ccccc1 | -4.3%
40 | CCn1c(CN2CCCCCC2=O)nnc1SCc1cnc(-c2ccccc2)s1 | -1.7%
41 | CCCn1c(=O)c(C(=O)Nc2nnc(CC)s2)c(O)c2ccccc21 | 14.3%
42 | CCCCN(CC)S(=O)(=O)c1ccc(C(=O)Nc2nnc(CSC)o2)cc1 | 8.9%
43 | COc1ccccc1C(=O)Nc1nnc(-c2ccc(Cl)cc2)o1 | -0.6%
44 | O=C1c2oc3ccccc3c(=O)c2C(c2cccc(Br)c2)N1Cc1ccco1 (stereo unspecified) | 5.4%
45 | COC(=O)Cc1ccc(NC(=O)c2ccc(Br)o2)cc1 | 8.9%
46 | Cc1cccc(OCC(O)Cn2c(NCCCOC(C)C)nc3c2c(=O)[nH]c(=O)n3C)c1 (stereo unspecified) | -8%
47 | COCCNC(=O)c1cc2cc(Br)cc(OC)c2oc1=O | 0.9%
48 | O=S(=O)(Nc1ccc(S(=O)(=O)N2CCCCC2)cc1)c1cccs1 | -10.1%
49 | CCOC(=O)c1sc(NC(=O)CSc2nnnn2-c2ccccc2)nc1C | 9.6%
50 | CCN(CC)c1nc(-c2cccc(OC)c2O)nc2ccccc12 | -8.4%
51 | CCOC(=O)Cc1cc(=O)[nH]c(Nc2nc3ccccc3o2)n1 | -12.3%
52 | CCN(CC)CCCN1C(=O)C(=O)/C(=C(/O)c2ccc3c(c2)OCCO3)C1c1ccco1 (stereo unspecified) | 5.8%

Row | SMILES | cytotoxicity
53 | CCCCn1cnc2sc3c(c2c1=N)CCCC3 | -7.6%
54 | Cc1cc(C)c2c(CC(=O)N(CCC#N)Cc3cccnc3)coc2c1 | -1.9%
55 | CCn1c(SCC(=O)c2cc(OC)ccc2OC)nc2c1c(=O)n(C)c(=O)n2C | -4.8%
56 | O=C1C(=O)N(Cc2ccco2)C(c2cccc(Cl)c2)/C1=C(\O)c1ccc2c(c1)OCCO2 (stereo unspecified) | 2.2%
57 | CCn1c(SCC(=O)Nc2nc(-c3ccccc3)cs2)nnc1-c1ccccc1 | 23.1%
58 | O=C(Nc1nc(-c2nc3ccccc3s2)cs1)c1ccco1 | 1.4%
59 | COc1ccc(OC)c(S(=O)(=O)N2CCc3ccccc32)c1 | 18.5%
60 | O=C(CNCCC1=CCCCC1)Nc1ccccc1N1CCCCC1 | 74.2% (active)
61 | CC(C)(C)N1C(=O)Cc2c1nc(N)c1c(N)nc(N3CCCCC3CO)c(C#N)c21 (stereo unspecified) | 59.9% (active)
62 | COc1cccc(-c2cc(C(=O)N3CCN(c4ncccn4)CC3)c3ccccc3n2)c1 | 15.2%
63 | COc1ccccc1-n1cnc2cc(NC(C)=O)ccc21 | -14.9%
64 | CCN(CC)C(=O)CSc1ncnc2c1nnn2-c1ccc(OC)cc1 | -10.4%
65 | CCCn1nc(CC(=O)O)c2ccccc2c1=O | 0.6%
66 | COc1cc2c(cc1OC)C(C)N(C(=O)Cn1ncc3c1-c1ccccc1OC3)CC2 (stereo unspecified) | -1.4%
67 | Cn1c(=O)c2c(nc(CN3CCN(C(=O)c4ccco4)CC3)n2CCc2ccccc2)n(C)c1=O | -4.3%
68 | c1ccc(C(CN2CCOCC2)c2ccccc2)cc1 | -15.2%
69 | COC(=O)c1ccc(/C(O)=C(\C#N)c2nc3ccccc3s2)cc1 | 52.1% (active)
70 | O=C(Nc1ccncc1)c1ccccc1F | -14.5%
71 | CCC1CCCCN1S(=O)(=O)c1ccc(C(=O)Nc2nnc(-c3ccccc3Cl)o2)cc1 (stereo unspecified) | 76.1% (active)
72 | CC1=C(C#N)c2nc(N)c(C#N)c(C)c2/C1=C\c1ccccc1 | 107% (active)
73 | Oc1ccccc1-c1cc(-c2cccc(F)c2)n[nH]1 | 16.2%
74 | COCCn1c(=S)[nH]c2cc(C(=O)N3CCN(c4ccccc4OC)CC3)ccc2c1=O | 6.7%
75 | Cc1nc(NC(=O)c2ccccc2)sc1-c1csc(N)n1 | 58.6% (active)
76 | NC1=NC(c2ccc(Cl)cc2)n2c(nc3ccccc32)N1 (stereo unspecified) | -23.5%
77 | Cc1csc(NC(=O)c2sc3nc(-c4cccs4)ccc3c2N)n1 | 72.2% (active)
78 | COc1ccc(NC(=O)CSc2nnc(-c3ccccc3)n2Cc2ccco2)c(OC)c1 | -5.5%

Row | SMILES | cytotoxicity
79 | COc1ccc(C2=NOC(Cn3c(Cc4ccc(Cl)cc4)nc4c3c(=O)n(C)c(=O)n4C)C2)cc1 (stereo unspecified) | 1.7%
80 | O=C(NC1CCCCCC1)c1c(O)c2ccccc2[nH]c1=O | -13.7%
81 | S=c1[nH]nc(Cc2c[nH]c3ccccc23)o1 | 1.2%
82 | COc1ccc(CNc2nc3c(c(=O)n(Cc4ccc(Cl)cc4)c(=O)n3C)n2C)cc1 | 32.7%
83 | CCOC(=O)c1cc2c(c(CSc3nc4ccccc4c(=O)n3Cc3ccco3)c1)OCOC2 | 62.1% (active)
84 | O=C1CC(c2cccc(Cl)c2)Cc2nc(N3CCOCC3)ncc21 (stereo unspecified) | -18.3%
85 | COC(=O)c1sccc1NC(=O)c1ccc(OC)cc1 | 13.2%
86 | O=C(Cc1ccc(-c2ccccc2)cc1)N1CCOCC1 | -4.1%
87 | COC(=O)C(NC(C)=O)(Nc1ccc(Br)cc1)C(=O)OC | 53.3% (active)
88 | O=C1CC(c2ccco2)CC2=C1C1c3ccccc3C(=O)N1c1ccccc1N2 (stereo unspecified) | 51.6% (active)
89 | C=CCn1c(SCC(=O)NC(=O)NCc2ccco2)nc2sc(C)c(C)c2c1=O | 4.8%
90 | Cc1cc(C)c(NC(=O)CN2CCN3CCCC3C2)c(C)c1 (stereo unspecified) | 2.9%
91 | c1ccc(-c2nnc(N3CCN(c4ccccn4)CC3)c3ccccc23)cc1 | -2.1%
92 | c1coc(-c2nc3nc4ccccc4n3nc2-c2ccco2)c1 | 67.4% (active)
93 | C=CCOc1nc2c(c(=O)n(Cc3ccc(Cl)cc3)c(=O)n2C)n1C | -0.2%
94 | CCc1nnc(NC(=O)c2cccc(C(=O)Nc3nnc(CC)s3)n2)s1 | 53.1% (active)
95 | CCOC(=O)C1CCCN(c2nc3ccccc3nc2C(C#N)C(=O)OCC)C1 (stereo unspecified) | 12.9%
96 | Cc1ccc(Cl)cc1N1CCN(S(=O)(=O)c2cccc(S(=O)(=O)N3CCCC3)c2)CC1 | 0.2%
97 | Cc1ccc2[nH]c3c(c2c1)CCc1cn[nH]c1-3 | 35.6%
98 | Cc1nn2c(N3CCOCC3)c3c(nc2c1-c1ccccc1)CCCC3 | 8.5%
99 | Cc1cccc(Nc2nc(-c3ccccn3)cs2)n1 | 10.2%
100 | O=C(CSC1=Nc2ccccc2C2=NC(CC(=O)NCc3ccco3)C(=O)N12)NCC1CCCO1 (stereo unspecified) | -7.9%
101 | C=C(C)c1ccc(C(C)(C)NC(=O)NCc2ccco2)cc1 | 8.8%
